Only some compounds are listed: those with a hit (about 2.4% of all), similar ones and a draw of the others.
PP5 inh: PP5 phosphatase inhibitors, primary screen, biochemical, fluorescence. Serine/threonine-protein phosphatase 5 (Homo sapiens), P53041. purified PP5c, OMFP substrate fluorescence. inhibition, % at 6.7 µM. 320,000 tested, 0.18% active. AID 1987, 2009;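 active = inhibition above the campaign's mean inhibition across all tested compounds plus 3 SD, cut at about 9.5% in these data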;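 also: 0% = DMSO only and 100% = 100 µM cantharidin control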
Target sequence (P53041 whole entry, looked up): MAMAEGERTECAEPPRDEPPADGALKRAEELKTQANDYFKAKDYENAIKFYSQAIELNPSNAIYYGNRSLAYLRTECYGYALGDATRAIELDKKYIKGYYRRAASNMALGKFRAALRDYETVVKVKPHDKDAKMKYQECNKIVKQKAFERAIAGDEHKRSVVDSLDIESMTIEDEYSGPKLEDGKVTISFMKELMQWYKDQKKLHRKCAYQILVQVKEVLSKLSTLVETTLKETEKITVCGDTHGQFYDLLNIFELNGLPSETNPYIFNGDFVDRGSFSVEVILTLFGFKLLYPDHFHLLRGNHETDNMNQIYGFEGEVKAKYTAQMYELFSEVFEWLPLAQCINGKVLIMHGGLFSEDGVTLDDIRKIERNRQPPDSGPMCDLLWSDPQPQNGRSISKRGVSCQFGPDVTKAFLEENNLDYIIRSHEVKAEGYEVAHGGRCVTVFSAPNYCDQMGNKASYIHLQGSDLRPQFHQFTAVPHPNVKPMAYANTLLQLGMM
Rpn11 block: Rpn11 (PSMD14) deubiquitinase inhibitors, primary screen, biochemical, fluorescence polarization, uHTS; 26S proteasome non-ATPase regulatory subunit 14 (Homo sapiens), O00487; human 26S proteasome, Ub4-pepOG fluorescence polarization; 20S core pre-blocked with epoxomicin; AID 588493, 2011; 360,000 tested, 0.59% active; inhibition, % at 20 µM;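 active = inhibition at 20 µM, scaled to each plate's controls, above about 33%, limit read from the data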
NadD inh: inhibitors of S. aureus NadD, primary screen, biochemical, colorimetric, uHTS. inhibition, % at 20 µM. 360,000 tested, 0.78% active. Nicotinate-nucleotide adenylyltransferase NadD (Staphylococcus aureus N315). purified NadD enzyme, colorimetric absorbance read-out. AID 602399, 2012; in the data active = inhibition above about 26%
PP1 inh: PP1-alpha phosphatase inhibitors, primary screen, counter-screen for PP5 inhibitor project, biochemical, fluorescence, OMFP substrate, single point; 320,000 tested, 0.9% active; Serine/threonine-protein phosphatase PP1-alpha catalytic subunit (Homo sapiens), P62136; inhibition, % at 6.7 µM; purified PP1alpha; AID 2235, 2010;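 active = inhibition above the mean inhibition of all tested compounds plus 3 SD, computed separately for each screening campaign, cut at about 15% in these data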
PREPL inhibitor: PREPL enzyme inhibitors, primary screen, biochemical, fluorescence polarization | Prolyl endopeptidase-like (Homo sapiens), Q4J6C6 | recombinant PREPL, fluorescence polarization activity-based probe | inhibition, % at 5.96 µM | 320,000 tested, 0.68% active | AID 2751, 2010; in the data active = inhibition above about 43%;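 also: 0% = enzyme with DMSO and 100% = wells lacking enzyme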
Active calls of the source: *; . = not tested or not shown; + = active, no number; ! = not active in a repeat.

SMILES | PP5 inh | Rpn11 block | NadD inh | PP1 inh | PREPL inhibitor
CCCCCP(=O)(O)c1ccccc1 | 1.7 | 1.9 | 6.3 | -3.2 | 1.5
Clc1ccc(CO/N=C(\Cn2ccnc2)c2ccc(Cl)cc2Cl)c(Cl)c1 | 3.9 | . | . | 32.9* | -13.6
CC[C@H]1CN2CCC1C[C@@H]2[C@H](O)c1ccnc2ccc(OC)cc12 (some centres undefined) | . | 1.3 | 2.1 | . | .
CCC(CO)NC(=O)C1C=C2c3cccc4[nH]cc(c34)CC2N(C)C1 (centres undefined) | -1.1 | -37.8 | 12.5 | 0.9 | 30.7
O=c1[nH]c2ccccc2n1C1CCN(C(c2ccccc2OC(F)(F)F)c2nnnn2Cc2ccccc2)CC1 (centres undefined) | . | 7.4 | 9.5 | . | .
Cc1cc(N2CCCC2)ccc1C=C(C#N)C#N | 1.9 | -2.3 | 2.4 | 0.8 | 0.2
CN1/C(=C\C=C\C2=[N+](C)c3ccc4ccccc4c3C2(C)C)C(C)(C)c2ccccc21 | 12.0* | . | . | 36.3* | -233.4
O=C(COC(=O)c1cc(Br)cc(Br)c1O)NC12CC3CC(CC(C3)C1)C2 | . | 3.9 | 18.1 | . | .
COP(=S)(OC)SCn1nnc2ccccc2c1=O | . | 2.7 | -6.1 | . | .
CCN1C(=O)/C(=C/c2ccc3c(c2)CCN3CCCCl)C(=O)NC1=S | 1.6 | 6.3 | 31.2* | 2.8 | 11.0
O=C1NC(=O)N(Cc2ccco2)C(=O)/C1=C/C=C/c1ccco1 | -0.4 | 140.8* | 19.3 | 4.8 | -12.2
O=C1NC(=O)C(=Cc2ccc(-c3ccc(S(=O)(=O)N4CCOCC4)cc3)o2)C(=O)N1 | -0.9 | 0.6 | 9.7 | 5.0 | -2.5
O=C1NC(=O)N(CCc2ccc(F)cc2)C(=O)/C1=C\C=C\c1ccccc1 | . | 9.1 | 36.0* | . | .
O=C(c1cc2cc(F)ccc2[nH]1)N1CCC2(CC1)OCCO2 | -0.5 | 4.4 | 2.4 | 16.7* | 6.2
CC[C@@H](CO)NC(=O)[C@@H]1C=C2c3cccc4c3c(cn4C)C[C@H]2N(C)C1 | 4.0 | -60.5 | 3.9 | -1.1 | 53.7*!
CN1C(=O)/C(=C/C=C/c2ccco2)C(=O)NC1=S | 0.5 | 148.6* | 4.3 | 5.9 | -3.4
Cc1ccc(N2C(=O)NC(=O)/C(=C/c3ccc(-c4ccc(C(=O)O)c(Cl)c4)o3)C2=O)cc1 | 2.1 | 2.8 | 41.7* | 2.7 | 3.2
CNc1ccc2oc(C[C@H]3O[C@@]4(CC[C@H]3C)O[C@H]([C@H](C)C(=O)c3ccc[nH]3)[C@H](C)C[C@H]4C)nc2c1C(=O)O | 4.6 | 4.4 | 58.9* | 16.7* | 15.8
N#CC(C#N)=NNc1ccc(S(N)(=O)=O)cc1 | -1.1 | 16.4 | 41.0* | 0.4 | 31.9
N#CC(C#N)=Cc1ccc(C=C(C#N)C#N)cc1 | . | 72.0* | -4.5 | . | .
COC(=O)C1=C(c2ccc(F)cc2OCc2ccccc2)C[C@@H]2CC[C@H]1N2C(=O)NCc1ccc(F)cc1 | 4.5 | 2.6 | -4.4 | 2.7 | 4.8
CCOC(=O)[C@]12Cc3ccccc3[C@H]1N(Cc1ccccc1)C(=O)c1cc(F)c(F)cc12 | . | . | 6.4 | . | .
COC(=O)C1=C(C(=O)OC)SC2(S1)C(C(=O)OC)=C(C(=O)OC)Sc1c2ssc1=O | . | 63.3* | 1.5 | . | .
CCCCCCCCn1sccc1=O | 1.2 | 0.4 | 8.5 | 6.1 | 6.6
O=C1CC=C2C3CC4N(CCC45c4cc(O)c(O)cc4N1C25)CC3=CCBr (centres undefined) | . | 22.3 | 92.2* | . | .
SMILES | PP5 inh | Rpn11 block | NadD inh | PP1 inh | PREPL inhibitor
Cc1ccsc1/C=C1\C(=O)NC(=S)N(C)C1=O | 0.8 | 1.0 | 6.4 | -8.3 | -1.1
COc1ccc(C(=O)C2CCCN(CCc3ccccc3)C2)cc1OC (centres undefined) | . | -1.9 | -6.5 | . | .
CCCC/C(C)=C/[C@@H](NP(=O)(c1ccccc1)c1ccccc1)c1ccccc1 | 7.7 | 4.1 | -4.4 | 15.6* | -4.8
Cc1c(OC(=O)N(C)C)ccc2c1O/C(=C\c1ccco1)C2=O | . | 10.7 | -3.1 | . | .
CCC1(CCC(C)C)C(=O)NC(=S)NC1=O | . | -0.9 | 4.7 | . | .
O=S(=O)(c1cc(Cl)cc(Cl)c1)N1Cc2cc(-c3cccc(F)c3)ccc2-n2nncc2C1 | . | 6.6 | 7.3 | . | .
COc1cc(OC)c2c(c1)O[C@@H](c1ccc(OC)c(OC)c1)[C@H](O)C2 | -2.2 | 10.9 | -0.9 | -3.3 | 18.9
Cc1c(C=C2C(=O)N(C)C(=S)N(C)C2=O)c2ccccc2n1CC(=O)NCC1CCCO1 (centres undefined) | . | 42.7* | 3.9 | . | .
COC(=O)C1=C(c2ccc(OC(F)(F)F)cc2)C[C@@H]2CC[C@H]1N2C(=O)NCCOc1ccccc1 | 8.1 | 2.8 | -3.8 | 3.2 | -4.2
O=c1[nH]c2ccccc2n1C1CCN(C(CCc2ccccc2)c2nnnn2C2CCCCC2)CC1 (centres undefined) | . | 0.5 | 19.0 | . | .
COC(=O)C1=C(c2ccc(F)cc2OCc2ccccc2)C[C@@H]2CC[C@H]1N2C(=O)NC1Cc2ccccc2C1 | 0.0 | 18.9 | 0.4 | 17.4* | 11.6
C=C1C(=O)O[C@@H]2C[C@@H](C)[C@@H]3C=CC(=O)[C@@]3(C)[C@@H](OC(=O)CC(=O)O[C@H]3[C@@H]4C(=C)C(=O)O[C@@H]4C[C@@H](C)[C@@H]4C=CC(=O)[C@]43C)[C@H]12 | 2.6 | 95.3* | 16.9 | 8.8 | 4.5
Cc1ccc(N2C(=O)NC(=O)/C(=C\c3ccoc3)C2=O)cc1 | 1.1 | 37.5 | 0.8 | -2.9 | -9.1
COC(=O)C1=C(c2ccccc2OCc2ccccc2)C[C@@H]2CC[C@H]1N2C(=O)NCc1ccc(C(C)(C)C)cc1 | 3.6 | 3.8 | 3.9 | 17.0* | 5.2
O=C1NC(=O)C(=Cc2cn(CCOc3ccc4c(c3)OCO4)c3ccccc23)C(=O)N1 | 1.2 | . | 42.7* | 0.9 | -6.5
O=C1NC(=O)C(=Cc2ccc(-c3ccc(Cl)cc3)o2)C(=O)N1 | 1.5 | 2.3 | 38.8* | -1.0 | -3.8
COC1CC2C=C(C)C=CC=CC(=O)NC(c3ccccc3)CC=CCCC(O)CC(=O)C2=C1O (centres undefined) | . | 5.8 | 11.1 | . | .
O=C(Cn1cc(C=C2C(=O)NC(=O)NC2=O)c2ccccc21)NCC1CCCO1 (centres undefined) | 3.0 | -2.2 | 0.8 | 1.6 | -9.6
COc1ccc(CN2Cc3cc(N4CCCCC4)ccc3-n3nncc3C2)cc1 | . | 3.7 | -2.4 | . | .
CN1C(=O)C(=Cc2ccc(Sc3ccccc3)o2)C(=O)N(C)C1=S | -0.9 | 43.5* | 3.0 | -1.6 | -11.0
COc1ccc(/C=C2\C(=O)NC(=S)N(C)C2=O)cc1C | -1.2 | 107.2* | -2.8 | -2.7 | 2.1
O=C1NC(=S)N(c2ccc(F)cc2)C(=O)/C1=C\c1ccoc1 | . | + | 31.6* | . | .
Cc1cccc(OP(N)(=O)Oc2cccc(C)c2C)c1C | -2.1 | -7.8 | -9.4 | -0.7 | -0.4

Bioassay records as filed in PubChem.
